# Compound activity (PubChem)
# Sampled rows, rich in hits. Any-hit rate of the full collection: about 3.2%.
# PME-1 Maybridge = Maybridge compound blocking human PME-1. recombinant PME-1, FP-Rh probe fluorescence polarization. 16,000 tested, 0.5% active. Q9Y570. AID 2291. inhibition, % at 9 µM; in the data active = inhibition above about 30%
# TLR4 MyD88 blk = TLR4-MyD88 interaction inhibition; inhibition, % at 10 µM; 16,000 tested, 0.06% active; Cell-based TLR4-MyD88 binding inhibition assay; AID 811; O00206; in the data active = inhibition above about 45%
# KOR antag MB = antagonists of human kappa opioid receptor OPRK1, Maybridge library; P41145; inhibition, % at 9 µM; 16,000 tested, 0.4% active; AID 652031; OPRK1 cells, antagonist mode, fluorescence readout; in the data active = inhibition above about 50%
# rat GALR2 agon = activates the rat galanin receptor 2 | cell-based GALR2 agonist screen | activation, % at 10 µM | 16,000 tested, 0.5% active; in the data active = activation above about 15%
# S1P1 ag = activates the human S1P1 receptor; AID 1044; activation, % at 4.5 µM; S1P1 agonist cell-based reporter assay; P21453; 16,000 tested, 1.5% active; in the data active = activation above about 80%
# NOTCH ag = NOTCH pathway agonism; AID 434982; NOTCH signaling luciferase reporter cells, luminescence; 15,000 tested, 0.4% active; activation, % at 2.5 µM; in the data active = activation above about 2.2%
# * hit, by the source's call.
SMILES,PME-1 Maybridge,TLR4 MyD88 blk,KOR antag MB,rat GALR2 agon,S1P1 ag,NOTCH ag
O=[N+]([O-])/C=C/c1ccc(OCc2ccccc2)cc1,-7,-6,62*,-9,22,0
Cn1c(=O)n(C)c(=O)n(C)c1=O,-2,4,8,-2,2,-1
O=C1CC(C(=O)c2ccccc2)CO1 (centres undefined),2,-3,-1,-7,-4,0
CC(C)(NO)C(=O)c1ccccc1,24,4,8,-4,-12,0
COc1cc2c(cc1OC)[C@@H]1C(=O)c3ccc4c(c3O[C@@H]1CO2)C[C@H](C(C)C)O4,5,-11,-3,-11,110*,0
CN(C)Cc1c[nH]c2ccc(OCc3ccccc3)cc12,8,-9,24,-5,2,0
Cc1c([N+](=O)[O-])cc2c(c1[N+](=O)[O-])C(C)(C)CC2(C)C,0,2,8,-11,102*,0
CS(=O)(=O)OCCN1CCN(S(C)(=O)=O)CC1,2,6,12,-2,-11,0
Nc1c([N+](=O)[O-])cncc1[N+](=O)[O-],-7,6,20,-4,111*,0
O=C1C(Cl)=C(Cl)C(=O)c2ccccc21,45*,-7,26,-18,72,-1
